This is part of a sample that, as a whole, favours compounds with a hit. Of some 83,000 tested, about 20% had one in any assay.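 96-well plates, one dose, 48 hours. Percent growth reported; active if below 10.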 Unmarked numbers belong to inactive results. Active and inactive are the calls of the source.
Legend:
Experiment in all cases: NCI-60 one-dose screen, 48 h (100 = growth as untreated, 0 = no growth, -100 = all killed)
COLO 205 colon = details: 10 µM
K-562 leukemia = details: 10 µM unless noted
MALME-3M melanoma = details: 10 µM unless noted
RXF 393 renal = details: 10 µM unless noted
M14 melanoma = details: 10 µM unless noted
HCT-15 colon = details: 10 µM
SNB-75 CNS = details: 10 µM unless noted
SNB-19 CNS = details: 10 µM unless noted
ACHN renal = details: 10 µM unless noted
SR leukemia = details: 10 µM
OVCAR-8 ovarian = details: 10 µM unless noted
OVCAR-4 ovarian = details: 10 µM unless noted
IGROV1 ovarian = details: 10 µM
OVCAR-3 ovarian = details: 10 µM unless noted
BT-549 breast = details: 10 µM
MDA-MB-435 melanoma = details: 10 µM unless noted
HCC-2998 colon = details: 10 µM unless noted
NCI-H460 lung = details: 10 µM unless noted
SK-MEL-5 melanoma = details: 10 µM unless noted
SW-620 colon = details: 10 µM unless noted

Row | Compound | growth (COLO 205 colon) | growth (K-562 leukemia) | growth (MALME-3M melanoma) | growth (RXF 393 renal) | growth (M14 melanoma) | growth (HCT-15 colon) | growth (SNB-75 CNS) | growth (SNB-19 CNS) | growth (ACHN renal) | growth (SR leukemia) | growth (OVCAR-8 ovarian) | growth (OVCAR-4 ovarian) | growth (IGROV1 ovarian) | growth (OVCAR-3 ovarian) | growth (BT-549 breast) | growth (MDA-MB-435 melanoma) | growth (HCC-2998 colon) | growth (NCI-H460 lung) | growth (SK-MEL-5 melanoma) | growth (SW-620 colon)
1 | O=[N+]([O-])c1cc([N+](=O)[O-])c(Cl)c(Cl)c1Cl | -82.7% (active) | 13% | -48.1% (active) | -86.2% (active) | -8.63% (active) | -49.1% (active) | 59.6% | 73.5% | -87.1% (active) | -5% (active) | -41.1% (active) | -31.4% (active) | 22% | -99% (active) | 49.8% | 19.3% | 78.8% |  |  | 
2 | COc1ccc(OC)c(/C=C(/C)[N+](=O)[O-])c1 | -38.9% (active) | 4.29% (active) |  | -18.5% (active) | 47% | -33.1% (active) | 77.2% |  | -27.7% (active) | -7.63% (active) | 13.1% | 64.4% | -24.8% (active) | -11.3% (active) |  | 23.1% | 106% | 33.1% | 64.6% | -77% (active)
3 | NC(=O)OCC(CO)(c1ccccc1)c1ccccc1 | 105% | 108% | 84.6% | 99.6% | 99.5% | 98.8% | 89.2% | 108% | 98.1% | 96.5% | 100% | 99.7% | 103% | 100% | 107% | 101% | 107% | 107% | 96.4% | 107%

Source: PubChem BioAssay (NCI)
